Results as given in the supplement of paper PMC10723795.
± gives the standard deviation of the averaged measurements.

Test system: RPE1
Assay: nucleolar normality score relative to DMSO (fraction of DMSO control); RPE1 is a non-cancer human cell line; higher = more normal nucleoli (less nucleolar stress)
Protocol: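 Selected screen hits were validated in hTERT lines (BJ5TA, CHON-002, RPE1) and cancer lines (DLD1, HCT116). Cells were immunostained for nucleolin and UBF and the nucleolar normality score was measured per field of view, with 4 fields per drug. Scores are normalized to each cell line's own DMSO control. Dose and time are not stated for this panel.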

| Structure (SMILES) | nucleolar normality score |
| --- | --- |
| C=CCNC1=C2C[C@@H](C)C[C@H](OC)[C@H](O)[C@@H](C)/C=C(\C)[C@H](OC(N)=O)[C@@H](OC)/C=C\C=C(/C)C(=O)NC(=CC1=O)C2=O | 0.296 ± 0.014 |
| CC(C)C[C@H](NC(=O)[C@H](CCc1ccccc1)NC(=O)CN1CCOCC1)C(=O)N[C@@H](Cc1ccccc1)C(=O)N[C@@H](CC(C)C)C(=O)[C@@]1(C)CO1 [Carfilzomib] | 0.501 ± 0.086 |
| CC(C)c1c2cc(-c3ccnc(NC4CCC(NC5CCOCC5)CC4)n3)ccc2nn1C (configuration not stated) | 0.462 ± 0.015 |
| CN1CC[C@H](c2c(O)cc(O)c3c(=O)cc(-c4ccccc4Cl)oc23)[C@H](O)C1 [Flavopiridol] | 0.254 ± 0.019 |
| CC(C)n1nc(-c2ccc3oc(N)nc3c2)c2c(N)ncnc21 [Sapanisertib] | 0.405 ± 0.0078 |
| CCc1cnn2c(NCc3ccc[n+]([O-])c3)cc(N3CCCC[C@H]3CCO)nc12 [Dinaciclib] | 0.268 ± 0.01 |
| Cc1cnc(CNC(=O)c2c(=O)c3ccc(N4CCCN(C)CC4)nc3n3c2sc2ccccc23)cn1 | 0.277 ± 0.066 |
| Cc1nc(-c2cn3c(n2)-c2ccc(-c4cnn(C(C)(C)C(N)=O)c4)cc2OCC3)n(C(C)C)n1 [Taselisib] | 0.376 ± 0.0084 |
| COc1cccc2c1C(=O)c1c(O)c3c(c(O)c1C2=O)C[C@@](O)(C(=O)CO)C[C@@H]3O[C@H]1C[C@H](N)[C@H](O)[C@H](C)O1 [Doxorubicin] | 0.133 ± 0.011 |
| CC(C)c1cc(C(=O)N2Cc3ccc(CN4CCN(C)CC4)cc3C2)c(O)cc1O [Onalespib] | 0.289 ± 0.0093 |
| CN(C)CCNC(=O)c1cccn2c(=O)c3cc4ccccc4cc3nc12 | 0.0724 ± 0.012 |
| COC[C@H](NC(=O)c1cnc(C)s1)C(=O)N[C@@H](COC)C(=O)N[C@@H](Cc1ccccc1)C(=O)[C@@]1(C)CO1 [Oprozomib] | 0.55 ± 0.037 |
